Assay results published in PubChem BioAssay AID686978 (National Center for Advancing Translational Sciences (NCATS), 2013).
Among all 420,000 compounds or so, about 64,000 (15%) were called active. Not shown: some 27% with an inconclusive outcome. Only a sample is shown. Values without a mark were called inactive. Calls follow the shape of the dose curve; as a rule, active = well fitted inhibition curve with a large enough effect; inconclusive = small, poorly fitted or top-dose-only effect; inactive = flat fitted curve, though single readings scatter.

Experiment: qHTS for Inhibitors of human tyrosyl-DNA phosphodiesterase 1 (TDP1): qHTS in cells in absence of CPT; also: nearly all actives have a fitted effect of over 55% in size
Settings: DT40 Tdp1-/- hTDP1 cells, no CPT, ATP luminescence, 48 h; activity change, negative = growth inhibition: at 46.2 µM (top of the series)
Summary of the method: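 Growth kinetics read by CellTiter-Glo luminescence after ≥48 hr at 37 °C. Cells: DT40 Tdp1-/- stably carrying human TDP1, 400 per well, compound exposure in the absence of CPT (DMSO vehicle).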
% is scaled to controls: 0 for no effect and ±100 for the full control effect; potency is read from the fitted curve at half-maximal effect.

Compound	activity change, negative = growth inhibition [%]	Potency
OCCC1CN(Cc2ccc3nsnc3c2)CCN1C1CCCC1 (stereo not given)	14.4	
Cc1cc(N2CCCC2=O)cc(C)c1S(N)(=O)=O	-1.77	
CCCCN(C=O)c1c(CC)nc2c(OCCC3CCCCC3)cccn12		9.2 µM (active)
COc1ccc(C2=NC3(CCCCC3)N(CC(=O)Nc3ccc(C(C)C)cc3)C2=O)cc1		20.6 µM (active)
CCOc1ccccc1NC(=O)C1=C(C)Nc2ncnn2C1c1ccc(NC(C)=O)cc1 (stereo not given)	-21	
Cc1ccc(C)c(C(C)NC(=O)C2CCCO2)c1 (stereo not given)	-28.7	
CCOc1ccc(C2C3=C(CCCC3=O)N(CC(=O)O)C3=C2C(=O)CCC3)cc1	-10.5	
NS(=O)(=O)c1ccc(CCNC(=O)CN2C(=O)c3ccccc3S2(=O)=O)cc1	4.21	
O=C(O)CCCCOn1ccnc1	-5.4	
Cc1cc(Br)ccc1NC(=O)Cn1cnc2sc(C)c(S(=O)(=O)N3CCN(C)CC3)c2c1=O		inactive
CC1(C)NC(=O)N(CC(=O)Nc2ccc(-c3ccccc3)cc2)C1=O	-1.23	
Cc1ccc(S(=O)(=O)N2CCN(c3ccccc3)CC2)cc1C	3	
COC(=O)c1ccc(S(=O)(=O)N2CCc3ccccc3C2)cc1	-27.5	
CCOc1ccc(S(=O)(=O)Nc2nccs2)cc1	-9.33	
N#Cc1ccc(C(=O)OCC(=O)NC(=O)NC2CCCCC2)cc1	0.0108	
Cc1ccc(NC(=O)Nc2cc(-c3ccccc3)nn2C)cc1Cl		20.6 µM (active)
O=C(OCC(=O)N1CCOCC1)c1ccc(N2CCOCC2)c([N+](=O)[O-])c1	-2.15	
CC(=O)c1ccc(NS(=O)(=O)c2ccc(-c3cc(C)no3)s2)cc1	-26.9	
O=C(COC(=O)COc1ccccc1F)Nc1cccc(S(=O)(=O)N2CCCCC2)c1	-1.15	
O=C(c1ccccc1Cl)N(Cc1ccccc1F)N1C(=O)CCCC1=O	1.49	
Cc1nc2ccccc2c(C)c1C(=O)c1ccc(F)cc1	-6.13	
Cc1ccc(S(=O)(=O)N2CC(O)C[C@H]2C(=O)OCC(=O)Nc2ccc(N3CCOCC3)cc2)cc1C (stereo not given in full)	14.4	
CC(OC(=O)CCc1nc(=O)c2ccccc2n1C)C(=O)NCc1ccc2c(c1)OCO2 (stereo not given)	-8.86	
c1ccc(CNCc2ccc(CNCc3ccccc3)cc2)cc1		10.3 µM (active)
N#CCCn1cnc2ccccc21	-13.7	
Cc1ccc(NC(=O)c2ccn(C(=O)Nc3ccccc3)n2)c(C)c1	-5.12	
O=C(CNCCC1=CCCCC1)Nc1ccccc1N1CCCCCC1		23.1 µM (active)
COC(=O)[C@]1(S(=O)(=O)c2ccccc2)C[C@@H]2ON=C(c3ccc(OC)cc3)[C@@H]2C1	-18.7	
CC(C)(C)C1CCC(C(=O)NCC(c2cccs2)N2CCOCC2)CC1 (stereo not given)		8.2 µM (active)
COC(=O)c1ccc(CNC(=O)C2CCC(=O)N(Cc3ccccn3)C2)cc1 (stereo not given)	6.62	
